# Laboratory results reported in the supplement of paper PMC12350171.
# Counter-ions that a name gives are not always drawn. Values without a mark were called inactive.
# What was measured:
# Details in all cases: 20 µM
# [1] = system: Salmonella enterica typhimurium; test: growth AUC normalised to DMSO control (fraction of control); higher = less growth inhibition, active = hit call of the paper
# Method in brief: (§1)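 Pathogens passaged twice anaerobically were inoculated at a starting OD578 of 0.01 into pre-reduced mGAM plates with drug at 20 μM and 1% DMSO, sealed with breathable membranes. Haemophilus parainfluenzae medium was supplemented with hemin and NAD. OD578 was read hourly for 24 h, with three biological replicates. Growth-curve AUC was computed by the trapezoidal rule up to the exponential-to-stationary transition and normalised to DMSO controls on the same plate.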
# Shigella flexneri = test: as above
# Method in brief: as §1
# Vibrio cholerae = test: as above
# Method in brief: as §1
# [2] = system: Yersinia pseudotuberculosis; test: as above
# Method in brief: as §1
# P. vulgatus RND KO = test: growth AUC normalised to DMSO control (median) (fraction of control); higher = less growth inhibition, active = hit call of the paper
# Method in brief: (§2)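 Each strain went through two overnight passages under anaerobic conditions before growth in mGAM in 96-well plates, starting at OD578 0.01, with each compound from the approved-drug library at 20 μM and 1% DMSO. Inside an anaerobic incubator, OD578 was recorded every hour for 24 h. Growth curves were cut off at entry into stationary phase, and the area under the curve was calculated by the trapezoidal rule and normalised to vehicle wells on the same plate. Reported values are medians of three biological replicates.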
# P. vulgatus WT = test: as above
# Method in brief: as §2
# [3] = system: S. enterica typhimurium WT; test: as above
# Method in brief: as §2
# [4] = system: S. enterica typhimurium tolC KO; test: as above
# Method in brief: as §2
# 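Wherever growth AUC normalised to DMSO control (median) is given: active when median AUC fell below 0.1.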
Structure (SMILES),growth AUC normalised to DMSO control [1],growth AUC normalised to DMSO control (Shigella flexneri),growth AUC normalised to DMSO control (Vibrio cholerae),growth AUC normalised to DMSO control [2],growth AUC normalised to DMSO control (P. vulgatus RND KO),growth AUC normalised to DMSO control (P. vulgatus WT),growth AUC normalised to DMSO control [3],growth AUC normalised to DMSO control [4]
O=C(CCCN1CCC(O)(c2ccc(Cl)cc2)CC1)c1ccc(F)cc1 [Haloperidol],0.976,0.966,0.97,0.966,0.965,0.963,0.998,0.962
CNCCC=C1c2ccccc2CCc2ccccc21 [Nortriptyline hydrochloride],0.998,0.991,0.937,0.992,0.99,1.01,1,0.971
C[C@@H]1[C@H](O)[C@@H](C)/C=C/C=C/C=C/C=C/C=C/C=C/C=C/[C@H](O[C@@H]2O[C@H](C)[C@@H](O)[C@H](N)[C@@H]2O)C[C@@H]2O[C@](O)(C[C@@H](O)C[C@@H](O)[C@H](O)CC[C@@H](O)C[C@@H](O)CC(=O)O[C@H]1C)C[C@H](O)[C@H]2C(=O)O [Amphotericin B],1.02,1.1,1.05,1.02,1.04,1.1,1.01,0.988
O=C(N/N=C/c1ccc([N+](=O)[O-])o1)c1ccc(O)cc1 [Nifuroxazide],0.866 (active),0.189 (active),0.623 (active),0.96,0.883,0.861,0.924,0.862
"CC(C)Cc1ccc([C@H](C)C(=O)O)cc1 [(S,+) Ibuprofen]",1.01,0.968,0.95,0.983,0.989,0.982,0.994,1
Cc1cccn2c(=O)c(-c3nnn[nH]3)cnc12 [Pemirolast potassium],0.968,0.946,0.921,0.964,0.998,1.01,0.993,0.995
NC(=O)N1c2ccccc2CC(=O)c2ccccc21 [Oxcarbazepine],0.971,0.952,0.981,0.992,0.989,0.995,0.999,1
CCC1(C)CC(=O)NC1=O (stereo not drawn) [Ethosuximide],1.02,1.02,1.03,0.999,1.02,1.05,1,0.963
COc1ccc2c3c1O[C@H]1C[C@@H](O)C=C[C@@]31CCN(C)C2 [Galanthamine hydrobromide],0.995,0.95,0.986,1.02,0.998,1,1,0.995
O=S(=O)(O)CCS [Coenzyme M],1,1.02,1.01,0.997,1.01,1.01,1.01,1
"CCc1cc(Cl)c(OC)c(C(=O)NC[C@@H]2CCCN2CC)c1O [(S,-) Eticlopride hydrochloride]",1,1.01,0.922,0.986,1.06,1.03,1,0.947
CO[C@H]1/C=C/O[C@@]2(C)Oc3c(C)c(O)c4c(O)c(c(/C=N/N5CCN(C6CCCC6)CC5)c(O)c4c3C2=O)NC(=O)/C(C)=C\C=C\[C@H](C)[C@H](O)[C@@H](C)[C@@H](O)[C@@H](C)[C@H](OC(C)=O)[C@@H]1C [Rifapentine],0.258 (active),0.588 (active),1.03,0.0449 (active),0.0203 (active),0.0164 (active),0.78,0.716
CC1(C)[C@@H](OC(=O)CCC(=O)O)CC[C@]2(C)[C@H]3C(=O)C=C4[C@@H]5C[C@@](C)(C(=O)O)CC[C@]5(C)CC[C@@]4(C)[C@]3(C)CC[C@@H]12 [Carbenoxolone disodium salt],0.992,0.939,0.971,0.978,0.967,0.976,0.997,0.987
O=C(CCCN1CCC(O)(c2ccc(Br)cc2)CC1)c1ccc(F)cc1 [Bromperidol],1.02,0.984,0.999,0.997,0.999,1.01,0.998,0.974
CC[C@@H](CO)NCCN[C@@H](CC)CO [Ethambutol dihydrochloride],0.943,0.976,1,1.01,1.01,0.998,1,0.989
O=C(O)c1ccccc1OP(=O)(O)O [Fosfosal],0.983,0.984,0.994,0.988,1,1.02,1,1.01
CN1CCN(C(c2ccccc2)c2ccccc2)CC1 [Cyclizine hydrochloride],0.987,1.01,0.982,0.995,1.02,1.04,1.01,0.998
CC1CS(=O)(=O)CCN1/N=C/c1ccc([N+](=O)[O-])o1 (stereo not drawn) [Nifurtimox],0.981,0.947,0.00876 (active),0.99,0.0205 (active),0.00686 (active),0.995,0.962
C=C1c2c(Cl)ccc(O)c2C(O)=C2C(=O)[C@]3(O)C(O)=C(C(N)=O)C(=O)[C@@H](N(C)C)[C@@H]3[C@@H](O)[C@H]12.O=C(O)c1cc(S(=O)(=O)O)ccc1O [Meclocycline sulfosalicylate],0.00503 (active),0.015 (active),0.0396 (active),0.0398 (active),0.0142 (active),0.022 (active),0.0103 (active),0.00967 (active)
NC(=O)c1cccnc1 [Nicotinamide],1.02,1.06,1.05,1.01,1.07,1.1,0.996,1.01
Clc1ccc2c(c1)C(N1CCNCC1)=Nc1ccccc1O2 [Amoxapine],0.988,1.01,0.8 (active),1.01,0.795,0.759,1.01,0.972
O=C(N[C@H](CO)[C@H](O)c1ccc([N+](=O)[O-])cc1)C(Cl)Cl [Chloramphenicol],0.00522 (active),0.0276 (active),0.0386 (active),0.0352 (active),0.018 (active),0.0107 (active),0.00734 (active),0.00302 (active)
CCN(CC)CCNC(=O)COc1ccc(OC)cc1 [Mefexamide hydrochloride],1,0.982,0.995,1.01,0.988,0.97,1.01,0.998
CN1CCC(=C2c3ccccc3C=Cc3ccccc32)CC1 [Cyproheptadine hydrochloride],0.998,1,0.91,1,0.97,0.976,1.01,0.969
CC(=O)Oc1cccc2c1C(=O)c1c(OC(C)=O)cc(C(=O)O)cc1C2=O [Diacerein],1,0.997,0.784 (active),1.01,0.0327 (active),0.324,0.995,0.38
O=C1NCN(c2ccccc2)C12CCN(CCCC(c1ccc(F)cc1)c1ccc(F)cc1)CC2 [Fluspirilene],1.04,1.01,1.04,1.01,1,1.01,1.02,0.988
